According to article PMC12529666, “Dysregulation of AGO2-miRNA dynamics underlies the AGO2-associated Lessel–Kreienkamp syndrome”:

B1: ATACTTTA (ssRNA)
RNA 1: GAGUUCUACAGUCCGACGAUCCCAACAUACUUUACACCUGGAAUUCUCGGGUGCCAA
RNA 2: UGGAGUGUGACAAUGGUGUUUG
DNA 1: GATCGTCGGACTGTAGAACTC
DNA 2: TTGGCACCCGAGAATTCCA
modifications: constant regions annealed to DNA blockers; guide miR-122 5' phosphate
B2: ACGCTCCA (ssRNA)
RNA 1: GAGUUCUACAGUCCGACGAUCCCAACACGCUCCACACCUGGAAUUCUCGGGUGCCAA
RNA 2: UGGAGUGUGACAAUGGUGUUUG
DNA 1: GATCGTCGGACTGTAGAACTC
DNA 2: TTGGCACCCGAGAATTCCA
modifications: constant regions annealed to DNA blockers; guide miR-122 5' phosphate
B3: GCACTTCA (ssRNA)
RNA 1: GAGUUCUACAGUCCGACGAUCCCAACGCACUUCACACCUGGAAUUCUCGGGUGCCAA
RNA 2: UGGAGUGUGACAAUGGUGUUUG
DNA 1: GATCGTCGGACTGTAGAACTC
DNA 2: TTGGCACCCGAGAATTCCA
modifications: constant regions annealed to DNA blockers; guide miR-122 5' phosphate
B4: GCACTCTG (ssRNA)
RNA 1: GAGUUCUACAGUCCGACGAUCCCAACGCACUCUGCACCUGGAAUUCUCGGGUGCCAA
RNA 2: UGGAGUGUGACAAUGGUGUUUG
DNA 1: GATCGTCGGACTGTAGAACTC
DNA 2: TTGGCACCCGAGAATTCCA
modifications: constant regions annealed to DNA blockers; guide miR-122 5' phosphate
B5: GCGTCTCA (ssRNA)
RNA 1: GAGUUCUACAGUCCGACGAUCCCAACGCGUCUCACACCUGGAAUUCUCGGGUGCCAA
RNA 2: UGGAGUGUGACAAUGGUGUUUG
DNA 1: GATCGTCGGACTGTAGAACTC
DNA 2: TTGGCACCCGAGAATTCCA
modifications: constant regions annealed to DNA blockers; guide miR-122 5' phosphate
B6: GTATCCCA (ssRNA)
RNA 1: GAGUUCUACAGUCCGACGAUCCCAACGUAUCCCACACCUGGAAUUCUCGGGUGCCAA
RNA 2: UGGAGUGUGACAAUGGUGUUUG
DNA 1: GATCGTCGGACTGTAGAACTC
DNA 2: TTGGCACCCGAGAATTCCA
modifications: constant regions annealed to DNA blockers; guide miR-122 5' phosphate
B7: ATGCTTCA (ssRNA)
RNA 1: GAGUUCUACAGUCCGACGAUCCCAACAUGCUUCACACCUGGAAUUCUCGGGUGCCAA
RNA 2: UGGAGUGUGACAAUGGUGUUUG
DNA 1: GATCGTCGGACTGTAGAACTC
DNA 2: TTGGCACCCGAGAATTCCA
modifications: constant regions annealed to DNA blockers; guide miR-122 5' phosphate
B8: ATATTTCA (ssRNA)
RNA 1: GAGUUCUACAGUCCGACGAUCCCAACAUAUUUCACACCUGGAAUUCUCGGGUGCCAA
RNA 2: UGGAGUGUGACAAUGGUGUUUG
DNA 1: GATCGTCGGACTGTAGAACTC
DNA 2: TTGGCACCCGAGAATTCCA
modifications: constant regions annealed to DNA blockers; guide miR-122 5' phosphate
B9: GTGCTCCG (ssRNA)
RNA 1: GAGUUCUACAGUCCGACGAUCCCAACGUGCUCCGCACCUGGAAUUCUCGGGUGCCAA
RNA 2: UGGAGUGUGACAAUGGUGUUUG
DNA 1: GATCGTCGGACTGTAGAACTC
DNA 2: TTGGCACCCGAGAATTCCA
modifications: constant regions annealed to DNA blockers; guide miR-122 5' phosphate
B10: ATGTTCCA (ssRNA)
RNA 1: GAGUUCUACAGUCCGACGAUCCCAACAUGUUCCACACCUGGAAUUCUCGGGUGCCAA
RNA 2: UGGAGUGUGACAAUGGUGUUUG
DNA 1: GATCGTCGGACTGTAGAACTC
DNA 2: TTGGCACCCGAGAATTCCA
modifications: constant regions annealed to DNA blockers; guide miR-122 5' phosphate

Each binder was assayed against AGO2 WT (phosphosite mutant background) (Homo sapiens, UniProt Q9UKV8 1-859, S387D;S824A;S828D;S831D;S834A) (assay: RNA Bind-n-Seq (nitrocellulose filter binding and sequencing); miR-122 guide loaded in AGO2; 60 min incubation; 30 mM Tris pH 8.0, 100 mM potassium acetate, 2 mM magnesium acetate, 0.5 mM TCEP, 0.005% NP-40, 0.01 mg/ml yeast tRNA; 3 nM AGO2-miR-122, 100 nM RNA library; 60; high values mean tight binding). Details: protein: recombinant; tags: His6 (N-terminal, pFastBac HTA).
Method in brief: (§1)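 His-tagged AGO2 was expressed in Sf9 insect cells by baculovirus, loaded with a synthetic guide RNA, and purified by Ni-NTA and a biotinylated capture oligo. Bound RNA was extracted, reverse-transcribed, barcode-amplified and Illumina-sequenced. Fold enrichment is each sequence's read fraction divided by its input-library read fraction.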

Chain of AGO2 WT (phosphosite mutant background) (Q9UKV8 whole entry S387D/S824A/S828D/S831D/S834A): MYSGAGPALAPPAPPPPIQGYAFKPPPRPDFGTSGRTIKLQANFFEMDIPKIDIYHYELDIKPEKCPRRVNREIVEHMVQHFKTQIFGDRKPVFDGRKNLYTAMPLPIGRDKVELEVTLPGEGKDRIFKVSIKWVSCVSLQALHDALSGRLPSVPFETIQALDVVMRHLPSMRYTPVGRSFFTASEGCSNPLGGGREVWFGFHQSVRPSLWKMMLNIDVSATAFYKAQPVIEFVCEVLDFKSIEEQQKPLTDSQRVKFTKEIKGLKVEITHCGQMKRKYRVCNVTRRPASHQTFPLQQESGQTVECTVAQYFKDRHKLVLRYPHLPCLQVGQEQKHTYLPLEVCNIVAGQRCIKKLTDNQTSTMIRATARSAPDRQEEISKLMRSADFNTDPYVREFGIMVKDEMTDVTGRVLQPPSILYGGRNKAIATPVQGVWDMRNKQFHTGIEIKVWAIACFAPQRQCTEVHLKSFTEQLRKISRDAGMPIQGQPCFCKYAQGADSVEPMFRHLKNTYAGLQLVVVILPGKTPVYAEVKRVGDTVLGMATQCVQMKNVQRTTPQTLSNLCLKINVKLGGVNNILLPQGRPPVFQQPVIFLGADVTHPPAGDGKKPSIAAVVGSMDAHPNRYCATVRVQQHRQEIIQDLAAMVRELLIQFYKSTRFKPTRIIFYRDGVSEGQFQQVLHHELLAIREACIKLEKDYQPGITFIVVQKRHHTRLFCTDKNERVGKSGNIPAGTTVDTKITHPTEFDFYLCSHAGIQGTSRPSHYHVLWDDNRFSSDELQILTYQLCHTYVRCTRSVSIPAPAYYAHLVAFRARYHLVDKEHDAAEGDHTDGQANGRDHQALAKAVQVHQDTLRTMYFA

Binder | binding signal
B1 | 0.121 fold enrichment over input
B2 | 5.29 fold enrichment over input
B3 | 0.149 fold enrichment over input
B4 | 0.143 fold enrichment over input
B5 | 0.14 fold enrichment over input
B6 | 0.162 fold enrichment over input
B7 | 0.135 fold enrichment over input
B8 | 0.141 fold enrichment over input
B9 | 0.149 fold enrichment over input
B10 | 0.148 fold enrichment over input

Each binder was assayed against AGO2 L192P (Homo sapiens, UniProt Q9UKV8 1-859, L192P;S387D;S824A;S828D;S831D;S834A) in the same assay as above. Details: protein: recombinant; tags: His6 (N-terminal, pFastBac HTA).
Method in brief: as §1

Chain of AGO2 L192P (Q9UKV8 whole entry L192P/S387D/S824A/S828D/S831D/S834A): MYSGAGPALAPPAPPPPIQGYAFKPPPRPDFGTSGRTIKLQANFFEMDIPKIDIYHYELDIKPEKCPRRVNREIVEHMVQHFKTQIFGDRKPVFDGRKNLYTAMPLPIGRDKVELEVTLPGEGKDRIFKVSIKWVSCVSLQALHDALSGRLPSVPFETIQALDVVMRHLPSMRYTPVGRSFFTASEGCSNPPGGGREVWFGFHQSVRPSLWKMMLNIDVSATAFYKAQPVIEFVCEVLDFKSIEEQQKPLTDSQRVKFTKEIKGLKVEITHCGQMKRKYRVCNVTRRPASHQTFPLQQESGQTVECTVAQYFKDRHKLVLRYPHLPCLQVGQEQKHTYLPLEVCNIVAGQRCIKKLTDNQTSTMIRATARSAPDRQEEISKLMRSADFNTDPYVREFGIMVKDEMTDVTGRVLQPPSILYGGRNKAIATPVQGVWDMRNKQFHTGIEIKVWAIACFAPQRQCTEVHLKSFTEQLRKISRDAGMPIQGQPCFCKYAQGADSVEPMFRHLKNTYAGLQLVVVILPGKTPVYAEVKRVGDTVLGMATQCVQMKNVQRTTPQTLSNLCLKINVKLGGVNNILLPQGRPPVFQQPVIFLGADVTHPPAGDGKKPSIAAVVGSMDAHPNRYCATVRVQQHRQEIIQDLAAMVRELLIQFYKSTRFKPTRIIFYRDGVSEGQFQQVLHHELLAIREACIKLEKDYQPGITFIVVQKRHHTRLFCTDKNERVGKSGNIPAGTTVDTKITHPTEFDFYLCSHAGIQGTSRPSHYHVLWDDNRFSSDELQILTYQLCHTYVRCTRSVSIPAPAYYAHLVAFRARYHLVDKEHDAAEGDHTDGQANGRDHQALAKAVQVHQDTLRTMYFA

Binder | binding signal
B1 | 0.536 fold enrichment over input
B2 | 12.3 fold enrichment over input
B3 | 0.575 fold enrichment over input
B4 | 0.491 fold enrichment over input
B5 | 0.529 fold enrichment over input
B6 | 0.517 fold enrichment over input
B7 | 0.573 fold enrichment over input
B8 | 0.626 fold enrichment over input
B9 | 0.546 fold enrichment over input
B10 | 0.552 fold enrichment over input

The binders below were run against AGO2 A367P (Homo sapiens, UniProt Q9UKV8 1-859, A367P;S387D;S824A;S828D;S831D;S834A) in the same assay as above. Details: protein: recombinant; tags: His6 (N-terminal, pFastBac HTA).
Method in brief: as §1

Chain of AGO2 A367P (Q9UKV8 whole entry A367P/S387D/S824A/S828D/S831D/S834A): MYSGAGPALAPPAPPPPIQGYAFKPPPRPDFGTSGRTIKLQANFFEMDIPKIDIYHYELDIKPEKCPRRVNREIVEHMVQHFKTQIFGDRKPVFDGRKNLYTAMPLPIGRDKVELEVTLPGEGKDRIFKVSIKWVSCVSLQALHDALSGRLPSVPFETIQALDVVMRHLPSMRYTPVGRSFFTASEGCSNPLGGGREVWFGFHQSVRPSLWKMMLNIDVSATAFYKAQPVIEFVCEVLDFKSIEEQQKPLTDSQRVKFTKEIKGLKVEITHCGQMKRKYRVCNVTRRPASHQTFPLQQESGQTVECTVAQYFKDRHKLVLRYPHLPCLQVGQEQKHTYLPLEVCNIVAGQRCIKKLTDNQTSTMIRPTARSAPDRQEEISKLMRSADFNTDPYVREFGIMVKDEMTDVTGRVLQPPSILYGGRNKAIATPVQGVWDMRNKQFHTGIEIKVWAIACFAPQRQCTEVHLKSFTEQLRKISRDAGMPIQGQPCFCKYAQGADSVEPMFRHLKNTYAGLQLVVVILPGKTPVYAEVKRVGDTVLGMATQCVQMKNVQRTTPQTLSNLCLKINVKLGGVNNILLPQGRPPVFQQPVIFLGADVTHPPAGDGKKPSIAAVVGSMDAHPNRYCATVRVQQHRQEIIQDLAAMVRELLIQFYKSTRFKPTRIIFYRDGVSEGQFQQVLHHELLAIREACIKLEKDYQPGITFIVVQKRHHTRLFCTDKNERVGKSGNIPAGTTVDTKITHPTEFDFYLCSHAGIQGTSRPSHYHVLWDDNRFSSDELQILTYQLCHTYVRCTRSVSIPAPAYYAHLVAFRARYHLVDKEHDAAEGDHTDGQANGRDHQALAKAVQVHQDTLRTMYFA

Binder | binding signal
B1 | 0.174 fold enrichment over input
B2 | 13.1 fold enrichment over input
B3 | 0.348 fold enrichment over input
B4 | 0.33 fold enrichment over input
B5 | 0.271 fold enrichment over input
B6 | 0.408 fold enrichment over input
B7 | 0.309 fold enrichment over input
B8 | 0.373 fold enrichment over input
B9 | 0.535 fold enrichment over input
B10 | 0.299 fold enrichment over input

The binders below were run against AGO2 T357M (Homo sapiens, UniProt Q9UKV8 1-859, T357M;S387D;S824A;S828D;S831D;S834A) in the same assay as above. Details: protein: recombinant; tags: His6 (N-terminal, pFastBac HTA).
Method in brief: as §1

Chain of AGO2 T357M (Q9UKV8 whole entry T357M/S387D/S824A/S828D/S831D/S834A): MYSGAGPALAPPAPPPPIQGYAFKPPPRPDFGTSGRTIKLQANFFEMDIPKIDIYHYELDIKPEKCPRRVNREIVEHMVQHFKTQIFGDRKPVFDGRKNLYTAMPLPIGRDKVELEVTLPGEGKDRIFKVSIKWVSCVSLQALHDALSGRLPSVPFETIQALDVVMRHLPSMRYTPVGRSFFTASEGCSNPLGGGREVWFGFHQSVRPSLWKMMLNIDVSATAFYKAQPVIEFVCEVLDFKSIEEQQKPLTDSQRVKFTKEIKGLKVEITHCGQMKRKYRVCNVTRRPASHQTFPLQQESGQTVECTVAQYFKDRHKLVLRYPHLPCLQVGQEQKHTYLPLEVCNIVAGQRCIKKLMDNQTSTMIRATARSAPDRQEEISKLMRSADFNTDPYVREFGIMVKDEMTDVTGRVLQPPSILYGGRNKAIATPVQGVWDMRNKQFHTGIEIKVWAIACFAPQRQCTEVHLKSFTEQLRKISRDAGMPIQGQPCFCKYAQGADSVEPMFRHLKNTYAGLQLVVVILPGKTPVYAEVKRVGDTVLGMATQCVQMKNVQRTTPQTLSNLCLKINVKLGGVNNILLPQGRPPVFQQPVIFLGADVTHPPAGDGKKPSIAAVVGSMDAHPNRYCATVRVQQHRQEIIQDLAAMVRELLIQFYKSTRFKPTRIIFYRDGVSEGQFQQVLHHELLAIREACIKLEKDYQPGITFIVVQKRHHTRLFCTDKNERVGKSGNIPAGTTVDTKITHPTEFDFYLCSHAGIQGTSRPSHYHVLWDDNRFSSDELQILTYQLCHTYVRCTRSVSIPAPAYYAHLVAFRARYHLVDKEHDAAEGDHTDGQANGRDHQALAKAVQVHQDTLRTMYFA

Binder | binding signal
B1 | 0.643 fold enrichment over input
B2 | 2.94 fold enrichment over input
B3 | 0.655 fold enrichment over input
B4 | 0.457 fold enrichment over input
B5 | 0.646 fold enrichment over input
B6 | 0.614 fold enrichment over input
B7 | 0.582 fold enrichment over input
B8 | 0.697 fold enrichment over input
B9 | 0.617 fold enrichment over input
B10 | 0.682 fold enrichment over input

The binders below were run against AGO2 F182del (Homo sapiens, UniProt Q9UKV8 1-859, S387D;S824A;S828D;S831D;S834A;del182-182) in the same assay as above. Details: protein: recombinant; tags: His6 (N-terminal, pFastBac HTA).
Method in brief: as §1

Chain of AGO2 F182del (Q9UKV8 other isoform, or with tags, fused parts or gaps S387D;S824A;S828D;S831D;S834A;del182-182): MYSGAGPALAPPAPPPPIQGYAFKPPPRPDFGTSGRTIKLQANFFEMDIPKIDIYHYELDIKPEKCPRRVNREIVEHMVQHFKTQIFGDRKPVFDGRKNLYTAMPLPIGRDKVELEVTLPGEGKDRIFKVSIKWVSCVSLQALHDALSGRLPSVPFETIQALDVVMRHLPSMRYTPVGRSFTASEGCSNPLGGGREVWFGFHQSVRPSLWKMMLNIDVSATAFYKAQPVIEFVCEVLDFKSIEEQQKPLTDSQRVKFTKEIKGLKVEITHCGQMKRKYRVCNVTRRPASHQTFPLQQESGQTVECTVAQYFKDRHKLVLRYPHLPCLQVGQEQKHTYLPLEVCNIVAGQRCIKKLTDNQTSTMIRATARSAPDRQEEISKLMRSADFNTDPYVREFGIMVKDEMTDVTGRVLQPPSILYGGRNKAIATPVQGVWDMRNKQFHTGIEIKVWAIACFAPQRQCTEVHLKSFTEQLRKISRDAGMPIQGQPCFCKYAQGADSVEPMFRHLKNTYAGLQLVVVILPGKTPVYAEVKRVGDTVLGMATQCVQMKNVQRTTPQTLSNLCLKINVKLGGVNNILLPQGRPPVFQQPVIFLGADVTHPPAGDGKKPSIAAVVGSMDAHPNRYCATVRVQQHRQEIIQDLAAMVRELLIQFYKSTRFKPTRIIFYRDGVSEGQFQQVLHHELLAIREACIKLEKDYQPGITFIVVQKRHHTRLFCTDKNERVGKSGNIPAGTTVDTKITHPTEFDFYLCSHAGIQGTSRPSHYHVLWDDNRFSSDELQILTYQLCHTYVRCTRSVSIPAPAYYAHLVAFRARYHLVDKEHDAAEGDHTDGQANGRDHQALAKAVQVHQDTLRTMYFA

Binder | binding signal
B2 | 16.9 fold enrichment over input
B3 | 0.82 fold enrichment over input
B4 | 0.887 fold enrichment over input
B5 | 0.747 fold enrichment over input
B6 | 0.832 fold enrichment over input
B7 | 0.842 fold enrichment over input
B8 | 1.09 fold enrichment over input
B9 | 0.426 fold enrichment over input
B10 | 0.701 fold enrichment over input
